In PubChem BioAssay:
The source made the active and inactive calls.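 The calls were made as follows, unless noted: active = inhibition at or above 50% at 10 µM; inactive = inhibition below 50%.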

Tests used:
[1] = inhibitors of TNFa-induced NFkB p65 translocation, primary screen, imaging, HUVEC, MLSMR starter and 10KST1 sets (AID 438;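 active = inhibition above 20% together with a positive visual image hit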;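 also: compound added about 3h40 before a 20 min TNFalpha stimulation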;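 as to inhibition: signal is the nuclear over cytoplasmic p65 intensity ratio per well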); conditions: HUVEC TNFa-induced p65 nuclear translocation; cell count: measured here: nuclei count (cytotoxicity indicator), at 2.08 µM; inhibition: at 2 µM, stronger effect = higher value, 0% TNFa-plus-vehicle, 100% no-TNFa wells
[2] = inhibitors of mutant huntingtin aggregation, primary screen, imaging, exon1htt(103Q)mCFP cells, high-content imaging (AID 483;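 active = visual image review flags a hit and inhibition of aggregation exceeds 20%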;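 also: compound exposure lasted 3 days before fixation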;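 as to nuclei count: percent of the per-plate median nuclei count of sample wells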); conditions: exon1htt(103Q)mCFP cell line, aggregate imaging, at 2 µM; inhibition of aggregation: stronger effect = higher value; nuclei count: measured here: cell count, toxicity
[3] = inhibitors of E-selectin induction by TNFa, primary screen, imaging, HUVEC, immunofluorescence, MLSMR starter and 10KST1 sets (AID 487;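 active = visually confirmed hit in the image check and inhibition above 20%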;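 as to inhibition: signal is fraction of cell area covered by stained E-selectin grains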;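 as to nuclei count: 100% = median nuclei count of all wells on the same plate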); conditions: HUVEC TNFalpha-induced E-selectin immunofluorescence imaging, at 2 µM; inhibition: stronger effect = higher value; nuclei count: measured here: cell number, toxicity
[4] = target: Voltage-gated potassium channel subunit beta-2 (Rattus norvegicus) (UniProt P62483); assay: KvBeta enzyme negative modulators, primary screen, biochemical, NADPH fluorescence (AID 622;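 active = fluorescence slope higher than the sample average by over 3 SD, cut at about -0.22 in these data, passing the limit was not always enough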;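 also: slope of raw intensity against log time taken from 70 to 1610 s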); conditions: recombinant KvBeta, 4-cyanobenzaldehyde reduction, at 10 µM, stronger effect = higher value
Chain of Voltage-gated potassium channel subunit beta-2 (Rattus norvegicus) (P62483 whole entry, looked up): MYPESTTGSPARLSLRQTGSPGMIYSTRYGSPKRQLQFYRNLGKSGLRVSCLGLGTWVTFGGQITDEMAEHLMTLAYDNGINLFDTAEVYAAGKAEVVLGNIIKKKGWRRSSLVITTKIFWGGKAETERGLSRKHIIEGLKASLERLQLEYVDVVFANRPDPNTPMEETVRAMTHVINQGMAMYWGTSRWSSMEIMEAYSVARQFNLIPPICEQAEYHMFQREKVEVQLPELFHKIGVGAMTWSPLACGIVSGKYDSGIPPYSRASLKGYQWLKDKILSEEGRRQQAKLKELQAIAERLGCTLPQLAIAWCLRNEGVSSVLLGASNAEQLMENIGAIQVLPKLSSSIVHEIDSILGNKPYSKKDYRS

[5] = target: Voltage-gated potassium channel subunit beta-2 (Rattus norvegicus) (UniProt P62483); assay: KvBeta positive modulators, primary screen, biochemical, NADPH fluorescence (AID 623;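 active = NADPH fluorescence slope more negative than the mean of all samples by about 3 SD, 99.7% confidence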;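 also: fluorescence intensity change per second fitted from 20 to 320 s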); conditions: Recombinant KvBeta, NADPH fluorescence decrease slope, 10 min; at 10 µM; stronger effect = lower value
[6] = target: Alpha-2C adrenergic receptor (Homo sapiens) (UniProt P18825); assay: modulators of alpha2C/GIRK thallium flux, primary screen, cell-based, HEK293 alpha2C/GIRK1/2 (AID 624;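 active = fluorescence slope after compound addition differing from the mean of all screened samples at 99.7% confidence, in either direction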;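 also: slope of fluorescence ratio to pre-addition baseline per second over 15 to 24 s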); conditions: thallium flux BTC fluorescence, at 10 µM, actives lie on both sides
Chain of Alpha-2C adrenergic receptor (Homo sapiens) (P18825 whole entry, looked up): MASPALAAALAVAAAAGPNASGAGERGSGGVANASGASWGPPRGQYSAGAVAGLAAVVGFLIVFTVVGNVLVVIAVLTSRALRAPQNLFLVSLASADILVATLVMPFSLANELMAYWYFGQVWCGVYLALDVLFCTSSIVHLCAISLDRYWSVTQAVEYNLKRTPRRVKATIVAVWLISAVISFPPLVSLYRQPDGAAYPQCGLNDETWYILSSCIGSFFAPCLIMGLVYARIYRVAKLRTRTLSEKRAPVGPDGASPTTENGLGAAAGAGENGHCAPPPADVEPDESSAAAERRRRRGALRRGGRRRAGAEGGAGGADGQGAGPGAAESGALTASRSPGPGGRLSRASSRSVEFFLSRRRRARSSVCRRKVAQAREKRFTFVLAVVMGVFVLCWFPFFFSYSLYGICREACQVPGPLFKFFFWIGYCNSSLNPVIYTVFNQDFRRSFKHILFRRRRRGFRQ

[7] = inhibitors of Sendai virus-induced IRF3 signaling, primary screen, TLR/RLR signaling modifier project, cell-based, Sendai virus stimulus, luciferase, 10K MLSCN set (AID 602276); conditions: HEK293 RL24 IRF3 luciferase reporter, at 10 µM, stronger effect = higher value;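 also: firefly luciferase from ISG56 promoter only with Renilla not read in this screen; 0% = Sendai virus plus DMSO and 100% = medium plus DMSO without virus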
[8] = inhibitors of poly I:C-induced TLR3 signaling, primary screen, cell-based, poly I:C stimulus, luciferase, 10K MLSCN set (AID 602277;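 active = inhibition of the reporter signal at or above 50%; inactive = inhibition below 50%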); conditions: HEK293-TLR3 RL24 IRF3 luciferase reporter, at 10 µM, stronger effect = higher value

| SMILES | cell count [1] | inhibition [1] | inhibition of aggregation [2] | nuclei count [2] [%] | inhibition [3] | nuclei count [3] [%] | fluorescence slope [4] | NADPH fluorescence slope [5] | slope [6] | inhibition [7] | inhibition [8] |
| --- | --- | --- | --- | --- | --- | --- | --- | --- | --- | --- | --- |
| CCCCC(=O)NCCc1cc2c(C)ccc(C)c2[nH]c1=O | 699 | -1% (inactive) | -22.4% (inactive) | 105 | -13.4% (inactive) | 102 | -0.552 (inactive) | -3.7e-05 (inactive) | 0.00563 (inactive) | 10.6% (inactive) | 22.7% (inactive) |
| O=c1[nH]c(NCc2ccccc2)nc2c1CCCC2 | 580 | 4.4% (inactive) | -3.3% (inactive) | 112 | 46% (inactive) | 101 | -0.348 (inactive) | -3.1e-05 (inactive) | 0.00472 (inactive) | -1.14% (inactive) | -4.72% (inactive) |
| CN(C)C(=O)N1CCCC(C(=O)NCc2ccccc2)C1 (stereo not drawn) | 606 | -3.9% (inactive) | -1.5% (inactive) | 84 | -50.4% (inactive) | 112 | -0.341 (inactive) | -2.4e-05 (inactive) | 0.00548 (inactive) | 40.6% (inactive) | 25.4% (inactive) |
| Cc1cc(C)c2c(=O)n(CC(=O)N3CCC(Cc4ccccc4)CC3)sc2n1 | 611 | 16.6% (inactive) | 3% (inactive) | 104 | -6.1% (inactive) | 121 | -0.559 (inactive) | -6.7e-06 (inactive) | 0.00614 (inactive) | 20.7% (inactive) | 46.2% (inactive) |
| Cc1cc(C)c2c(CC(=O)NCc3ccco3)coc2c1 | 262 | 5.7% (inactive) | 23.9% (inactive) | 74.9 | 34.3% (inactive) | 60.6 | -0.324 (inactive) | 4e-05 (inactive) | 0.00608 (inactive) | 10.9% (inactive) | 21.2% (inactive) |
| O=C1CC(c2ccccc2)Cc2nc(N3CCc4ccccc43)ncc21 (stereo not drawn) | 403 | 1.2% (inactive) | -14.1% (inactive) | 95.7 | -134% (inactive) | 183 | -0.0564 (inactive) | -1.7e-05 (inactive) | 0.00498 (inactive) | 9.74% (inactive) | 2.35% (inactive) |
| CCC(C)(NC(=O)CNC(C)=O)C(=O)NC1CCCCC1 (stereo not drawn) | 610 | -15.7% (inactive) | -1.1% (inactive) | 122 | -24.9% (inactive) | 116 | -0.472 (inactive) | -0.000295 (inactive) | 0.00509 (inactive) | -6.71% (inactive) | -2.23% (inactive) |
| Cc1ccc(S(=O)(=O)N2CCN(CCO)CC2)cc1-c1nnc2c3ccccc3c(C)nn12 | 357 | -0.4% (inactive) | -26.9% (inactive) | 102 | 8.6% (inactive) | 81 | -0.609 (inactive) | -1.7e-05 (inactive) | 0.00417 (inactive) | 3.73% (inactive) | 9.83% (inactive) |
| O=C(OCC(=O)N1CCCC1)c1ccccc1OCc1ccccc1 | 576 | -10.8% (inactive) | -9.8% (inactive) | 95.3 | -42.5% (inactive) | 123 | -0.505 (inactive) | -3.9e-05 (inactive) | 0.00498 (inactive) | -11.3% (inactive) | 6.16% (inactive) |
| O=C(O)C1CC=CCC1C(=O)Nc1ccc(S(=O)(=O)N2CCCc3ccccc32)cc1 (stereo not drawn) | 335 | -7.5% (inactive) | -17.2% (inactive) | 92.3 | -43.1% (inactive) | 126 | -0.599 (inactive) | -3.1e-05 (inactive) | 0.00437 (inactive) | 46% (inactive) | -62.7% (inactive) |
| COc1ccc(NC(=O)CSc2nnc(-c3ccccc3C)n2C)cc1 | 661 | 1.6% (inactive) | 3.2% (inactive) | 121 | 81.4% (active) | 111 | -0.422 (inactive) | -3.9e-05 (inactive) | 0.0036 (inactive) | 5.44% (inactive) | 28.1% (inactive) |
| CCOC(=O)c1sc(NC(=O)CSc2nnc(-c3ccc(OC)cc3)n2CCOC)nc1C | 633 | 12.1% (inactive) | 12.9% (inactive) | 88.1 | -89.1% (inactive) | 140 | -0.481 (inactive) | 1.3e-05 (inactive) | 0.00672 (inactive) | 13.8% (inactive) | 24.5% (inactive) |
| O=C(CCN1C(=O)C2C3C=CC(C3)C2C1=O)N1CCN(c2ccccc2Cl)CC1 (stereo not drawn) | 776 | -18.1% (inactive) | -5% (inactive) | 123 | 2.5% (inactive) | 107 | -0.399 (inactive) | -4.7e-05 (inactive) | 0.00465 (inactive) | 10.7% (inactive) | 11.9% (inactive) |
| COCCN(Cc1cc2cc3c(cc2n2nnnc12)OCO3)C(=O)c1ccccc1F | 271 | 10.7% (inactive) | -8.2% (inactive) | 96.5 | -63.4% (inactive) | 105 | -0.352 (inactive) | -3.2e-05 (inactive) | 0.00537 (inactive) | 3.47% (inactive) | 5.93% (inactive) |
| COCCn1nnnc1C(c1cccs1)N1CCN(c2cc(C)ccc2C)CC1 (stereo not drawn) | 203 | 11.4% (inactive) | -9% (inactive) | 84.8 | -2.6% (inactive) | 96.9 | -0.618 (inactive) | 2e-05 (inactive) | 0.00567 (inactive) | 11.1% (inactive) | 16.2% (inactive) |
| COc1ccc(NC(=O)CN2CCN(S(=O)(=O)c3ccc(Cl)cc3)CC2)cc1 | 333 | 1.1% (inactive) | 17.3% (inactive) | 123 | 5% (inactive) | 116 | -0.411 (inactive) | -2.8e-05 (inactive) | 0.00382 (inactive) | 11.8% (inactive) | 17.3% (inactive) |
| Cn1c(=N)c(S(=O)(=O)c2ccc(Cl)cc2)cc2c(=O)n3ccccc3nc21 | 294 | 1.6% (inactive) | -0.4% (inactive) | 97.1 | 10.2% (inactive) | 94.5 | -0.405 (inactive) | -4.7e-05 (inactive) | 0.00398 (inactive) | 8.16% (inactive) | 40.1% (inactive) |
| O=C(COC(=O)c1cc(-c2ccco2)nc2ccccc12)NCc1ccc2c(c1)OCO2 | 349 | -18.2% (inactive) | -7.7% (inactive) | 54 | 3.4% (inactive) | 108 | -0.407 (inactive) | -1.1e-05 (inactive) | 0.00558 (inactive) | 2.9% (inactive) | 11.8% (inactive) |
| CCCCC(=O)NCCc1cc2ccc(OC)cc2[nH]c1=O | 341 | -17% (inactive) | 25.1% (inactive) | 84.4 | -5.9% (inactive) | 91.4 | -0.464 (inactive) | -0.000398 (inactive) | 0.00611 (inactive) | -3.47% (inactive) | 98.8% (active) |
| Nc1nc(-c2ccc(Br)s2)c(Br)s1 | 579 | -10.7% (inactive) | 5.7% (inactive) | 102 | 18.6% (inactive) | 98 | -0.507 (inactive) | 2.9e-05 (inactive) | 0.00465 (inactive) | 1.12% (inactive) | 2.3% (inactive) |
| COc1cc(OC)cc(-c2nc(N)n[nH]2)c1 | 455 | 3.7% (inactive) | 0% (inactive) | 105 | -33% (inactive) | 104 | -0.411 (inactive) | -5.5e-05 (inactive) | 0.00517 (inactive) | 10.7% (inactive) | 12% (inactive) |
| O=C(NCc1ccccn1)c1cc(-n2cnnc2)ccc1Cl | 365 | -3.9% (inactive) | -1.2% (inactive) | 112 | -3.1% (inactive) | 110 | -0.502 (inactive) | -3.7e-05 (inactive) | 0.00641 (inactive) | 2.94% (inactive) | 10.6% (inactive) |
| Cc1csc(NC(=O)CCn2c(=O)oc3ccccc32)n1 | 502 | -20.3% (inactive) | -30.3% (inactive) | 79.1 | -6.4% (inactive) | 90.9 | -0.323 (inactive) | -4.9e-05 (inactive) | 0.00431 (inactive) | 4.3% (inactive) | -1.46% (inactive) |
| COc1ccc(OC)c(C(=O)CSc2nnc(-c3ccc(OC)c(OC)c3)o2)c1 | 399 | 1% (inactive) | 44.4% (active) | 15.1 | -114% (inactive) | 181 | -0.458 (inactive) | 3.9e-05 (inactive) | 0.00796 (inactive) | 12% (inactive) | 21.8% (inactive) |
| COCCOC(=O)c1[nH]c2c(c1C)C(=O)CC(c1ccco1)C2 (stereo not drawn) | 930 | 12.1% (inactive) | -345% (inactive) | 2.7 | -169% (inactive) | 95.8 | -0.568 (inactive) | -6.8e-06 (inactive) | 0.00646 (inactive) | 14.2% (inactive) | 77.7% (active) |
| CCOc1ccc(OCc2cccc(C(=O)N3CCOCC3)c2)cc1 | 383 | 3.1% (inactive) | -7.6% (inactive) | 101 | -148% (inactive) | 117 | -0.407 (inactive) | -6.4e-05 (inactive) | 0.00492 (inactive) | -39.6% (inactive) | -97.2% (inactive) |
| O=C(NCc1ccc2c(c1)OCO2)c1ccccn1 | 345 | -2% (inactive) | 18.9% (inactive) | 100 | 5.4% (inactive) | 122 | -0.375 (inactive) | 4.1e-05 (inactive) | 0.00534 (inactive) | -23.2% (inactive) | -28.1% (inactive) |
| CCOC(=O)c1oc2ccccc2c1NC(=O)COC | 602 | -1.8% (inactive) | 15.5% (inactive) | 92.3 | 66.5% (inactive) | 59.1 | -0.486 (inactive) | -1.7e-05 (inactive) | 0.00552 (inactive) | -14.3% (inactive) | 4.92% (inactive) |
